Measurements from PubChem BioAssay (EPA / NIEHS).
Results filed as inconclusive are left out. Calls of active or inactive are those of the source. Rule for the calls: active = hit-call score of the fitted dose curve at least 0.9, where 1 is the maximum; inconclusive = response in the unintended direction; inactive = score below 0.9.

Molecular target: Luciferin 4-monooxygenase (Photinus pyralis) (UniProt P08659)
Test: CCTE_Simmons_QuantiLum_inhib_2: CCTE's Firefly Luciferase Inhibition Assay, Simmons Lab (AID 2283767)
Method: CCTE_Simmons_QuantiLum_inhib_2 is a biochemical, single-readout assay that uses purified luciferase enzyme in a cell-free assay.Measurements were taken 0.5 hour after chemical dosing in a 384-well plate.CCTE_Simmons_QuantiLum_inhib_2 is the assay component measured from the CCTE_Simmons_QuantiLum_inhib_2 assay. It is designed to make measurements of enzyme activity, a form of enzyme reporter, as detected with bioluminescence signals by Luciferase-coupled Quantilum levels technology. This is a secondary assay to CCTE_Simmons_AUR_TPO to evaluate nonspecific enzyme inhibition.Data from the assay component CCTE_Simmons_QuantiLum_inhib_2 was analyzed at the endpoint, CCTE_Simmons_QuantiLum_inhib_2, in the positive analysis fitting direction relative to DMSO as the negative control and baseline of activity. Using a type of enzyme reporter, measures of enzyme activity for loss-of-signal activity can be used to understand inhibition of firefly luciferase. This is an assay endpoint to indicate nonspecific protein inhibition for comparison to aeid 1508 for thyroperoxidase inhibition. To generalize the intended target to other relatable targets, this assay endpoint is annotated to the oxidoreductase intended target family, where the subfamily is monooxygenase.
Quanti-Lum recombinant luciferase (Promega; Madison, Wisconsin) was diluted to 76.9 ng/ml with 200mM potassium phosphate buffer supplemented with 1 mg/ml bovine serum albumin and 65ul (5ng recombinant luciferase) per well was dispensed into opaque, white 384-well plates (Greiner, BioExpress) using an automated liquid handler (BioTek MicroFlo) with a plastic 5 ul tubing cassette. Test compounds were administered using the HDRT as described earlier to achieve a 0.5% final DMSO concentration. Microplates were incubated at 37C in the dark for 30min to mimic the AUR-TPO assay conditions. Luciferase detection reagent (25 ul per well; 9.2 mM dithiothreitol, 75uM Coenzyme A, 147uM dATP, 150uM D-luciferin, 8.9 mM Tricine, 297uM (MgCO3)4.Mg(OH)2.5H20, 742uM MgSO4, 27.8uM EDTA, pH 7.8, final assay concentrations) was then added using a BMG Clariostar plate reader equipped with syringe injectors (BMG LabTech; GmbH). Plates were read using a kinetic luminescence protocol (top read) whereby each well was individually injected with luciferase detection reagent immediately prior to measurement. Three biological replicates of technical singles were run for every chemical concentration tested. A titrated range of LUCINH2 served as a positive control on each plate of the luciferase inhibition screening assay. Test chemicals were administered as a titrated series of 8 concentrations from 5 nM up to 87.5 uM [final] for 30 minutes prior to single endpoint detection. Dimethylsulfoxide [DMSO] was used as the vehicle control. Luciferase Inhibitor I [2-(5-(2-Methoxyphenyl)-1,2,4-oxadiazol-3-yl)pyridine] was used as the positive control and was administered as a titrated series of 8 concentrations from 1 nM up to 100 uM [final].

Luciferin 4-monooxygenase (Photinus pyralis), sequence (P08659 whole entry, looked up): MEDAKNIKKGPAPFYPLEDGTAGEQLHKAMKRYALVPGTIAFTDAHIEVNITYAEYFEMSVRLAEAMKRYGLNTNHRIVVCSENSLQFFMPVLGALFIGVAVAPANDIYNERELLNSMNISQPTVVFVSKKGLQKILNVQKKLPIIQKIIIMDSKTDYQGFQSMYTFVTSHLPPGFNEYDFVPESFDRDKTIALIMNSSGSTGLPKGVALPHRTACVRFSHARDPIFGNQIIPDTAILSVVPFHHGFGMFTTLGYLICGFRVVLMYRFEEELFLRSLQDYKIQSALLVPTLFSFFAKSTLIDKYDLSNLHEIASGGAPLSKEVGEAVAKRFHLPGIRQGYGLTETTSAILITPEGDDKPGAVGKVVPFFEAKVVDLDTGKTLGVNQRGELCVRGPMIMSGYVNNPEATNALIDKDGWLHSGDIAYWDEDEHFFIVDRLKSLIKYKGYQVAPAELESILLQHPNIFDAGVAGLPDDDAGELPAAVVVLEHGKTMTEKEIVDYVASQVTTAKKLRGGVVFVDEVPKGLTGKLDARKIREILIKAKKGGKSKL

Structure (SMILES)	outcome
C[C@]12CCC(=O)C=C1CC[C@@H]1[C@@H]2CC[C@]2(C)C(=O)CC[C@@H]12	inactive
Cc1ccc(O)c(C)c1	inactive
CCCCCCCCOC(=O)c1ccccc1C(=O)OCCCCCCCC	inactive
Oc1ccc(C(c2ccc(O)cc2)(C(F)(F)F)C(F)(F)F)cc1	inactive
Sc1ccccc1	inactive
O=C(O)C(F)(F)C(F)(F)C(F)(F)C(F)(F)C(F)(F)C(F)(F)C(F)(F)C(F)(F)C(F)(F)F	inactive
c1ccc(-c2ccccc2)cc1	inactive
COc1ccc(O)c(C(C)(C)C)c1	inactive
CCCCCCCCCc1ccc(O)cc1	inactive
CCC(C)(c1ccc(O)cc1)c1ccc(O)cc1	inactive
Cc1ccccc1CO[C@@H]1C[C@@]2(C(C)C)CC[C@]1(C)O2	inactive
COS(=O)(=O)OC	inactive
O=C(NC(=O)c1c(F)cccc1F)Nc1cc(Cl)c(OC(F)(F)C(F)F)c(Cl)c1	inactive
Clc1ccc(C(Cl)(Cl)Cl)cc1	inactive
CCC(=O)O[C@H]1CC[C@H]2[C@@H]3CCC4=CC(=O)CC[C@]4(C)[C@H]3CC[C@]12C	inactive
CCCCCCCCCC[N+](C)(C)CCCCCCCCCC	inactive
Oc1c(Cl)c(Cl)c(Cl)c(Cl)c1Cl	inactive
CC(C)(c1ccccc1)c1ccc(O)cc1	inactive
CC(c1ccc(O)cc1)(c1ccc(O)cc1)c1ccc(O)cc1	inactive
O=C(O)C(F)(F)C(F)(F)C(F)(F)C(F)(F)C(F)(F)C(F)(F)C(F)(F)C(F)(F)F	inactive
